Records with an inconclusive call do not appear. Active and inactive are the calls of the source. Unless noted, calls follow the shape of the dose curve; as a rule, active = well fitted curve in the direction sought with a large enough effect; inconclusive = small, poorly fitted or top-dose-only effect, or another doubt; inactive = no such curve, though single readings can be large; an effect the other way counts as inactive or inconclusive.
Assays:
[1] = qHTS for Inhibitors of Plasmodium falciparum (GB4) proliferation (AID 504315); also: nearly all actives have a fitted effect of over 50% in size; details: P. falciparum GB4 in erythrocytes, SYBR Green DNA, 72 h; series mostly up to 6.7 µM
Outline: (§1)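 Parasite growth measured as SYBR Green DNA fluorescence (ex 485, em 535 nm) after overnight lysis following 72 h culture at 37 °C, 0.3% parasitemia, 2.5% hematocrit. Values normalized against DMSO and 0.29 uM artemisinin controls, with plate-stack correction.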

[2] = qHTS for Inhibitors of Plasmodium falciparum (CP250) proliferation (AID 504320); details: P. falciparum CP250 in erythrocytes, SYBR Green DNA, 72 h; series mostly up to 6.7 µM
Outline: as §1

[3] = biological target: Atrial natriuretic peptide receptor 1 (Homo sapiens) (UniProt P16066); assay: Natriuretic polypeptide receptor (hNpr1) antagonism - Pilot CMLD screen (AID 1347052; calls by dose curve;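 also: HEK293 cells with hNpr1 stimulated by hNppA peptide at 0.1 nM; cGMP level read as GloSensor luciferase luminescence after agonist stimulation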); details: HEK293 hNpr1 GloSensor cGMP luminescence, ANP-stimulated; series mostly up to 9.22 µM
Chain of Atrial natriuretic peptide receptor 1 (Homo sapiens) (P16066 whole entry, looked up): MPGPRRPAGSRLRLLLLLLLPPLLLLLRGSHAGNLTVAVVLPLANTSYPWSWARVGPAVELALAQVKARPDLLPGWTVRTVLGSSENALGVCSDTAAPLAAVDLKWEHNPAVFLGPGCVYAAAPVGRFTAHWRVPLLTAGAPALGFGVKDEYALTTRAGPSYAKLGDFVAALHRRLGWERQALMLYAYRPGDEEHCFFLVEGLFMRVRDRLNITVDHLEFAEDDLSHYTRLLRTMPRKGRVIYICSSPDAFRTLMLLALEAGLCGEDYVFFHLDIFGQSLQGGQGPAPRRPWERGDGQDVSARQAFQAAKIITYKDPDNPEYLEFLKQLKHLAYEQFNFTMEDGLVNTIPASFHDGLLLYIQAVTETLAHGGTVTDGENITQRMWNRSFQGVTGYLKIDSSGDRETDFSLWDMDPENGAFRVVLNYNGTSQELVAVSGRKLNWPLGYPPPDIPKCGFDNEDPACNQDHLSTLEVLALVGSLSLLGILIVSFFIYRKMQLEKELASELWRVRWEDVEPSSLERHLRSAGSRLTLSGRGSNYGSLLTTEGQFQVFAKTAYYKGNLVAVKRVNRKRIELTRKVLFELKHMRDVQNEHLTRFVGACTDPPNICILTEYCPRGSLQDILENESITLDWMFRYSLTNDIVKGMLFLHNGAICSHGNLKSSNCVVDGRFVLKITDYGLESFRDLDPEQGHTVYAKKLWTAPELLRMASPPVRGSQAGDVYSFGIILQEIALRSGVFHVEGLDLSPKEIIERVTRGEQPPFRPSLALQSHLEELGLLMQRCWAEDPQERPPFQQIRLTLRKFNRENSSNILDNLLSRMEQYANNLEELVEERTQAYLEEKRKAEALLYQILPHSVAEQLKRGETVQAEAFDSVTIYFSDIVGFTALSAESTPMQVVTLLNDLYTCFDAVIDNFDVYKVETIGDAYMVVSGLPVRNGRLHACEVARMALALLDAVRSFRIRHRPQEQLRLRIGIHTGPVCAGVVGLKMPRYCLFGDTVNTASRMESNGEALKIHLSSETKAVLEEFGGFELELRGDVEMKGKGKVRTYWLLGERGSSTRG

[4] = qHTS for Inhibitors of Plasmodium falciparum (HB3) proliferation (AID 504318); also: nearly all actives have a fitted effect of over 60% in size; details: P. falciparum HB3 in erythrocytes, SYBR Green DNA, 72 h; series mostly up to 7.21 µM
Outline: as §1

Measured: Potency

COC(=O)C1=C(C)N(CCc2cc(OC)c(OC)c(OC)c2)C(=O)NC1c1ccc(Br)cc1 (centres undefined)
inactive: [1] | [2] | [3]

CC1=C[C@@H](COCc2ccccc2)O[C@@]2(C1)C(=O)N(CC1CC1)c1ccccc12
inactive: [1] | [2] | [3]

COc1cccc([C@@H](NC(=O)C(F)(F)F)[C@@H]2CCCC=C2c2ccccc2)c1
inactive: [1] | [2] | [3]

O=C1[C@H]2[C@@H]3[C@@H](O)[C@H](O)CC(=NOCc4ccccc4)[C@H]3CC[C@H]2C(=O)N1C1CCCCC1
inactive: all assays above

CC1=C2[C@H](O)[C@H]([C@@H](C)C(=O)NCCC(C)C)CC[C@@]2(C)C=CC1=O
inactive: [1] | [2] | [3]

COC(=O)CCC(=O)OC1(C)C(=O)C=C2C=C(C3CC3)OC=C2C1=O (centres undefined)
inactive: all assays above

COCC=CC1=CC2=CC(=O)C(C)(OC(=O)c3cnc4ccccc4n3)C(=O)C2=CN1CCc1c[nH]c2ccccc12 (centres undefined)
inactive: all assays above

— PubChem BioAssay (NCATS)
